Test results as given in the supplement of paper PMC13094657.
± gives the standard deviation of the averaged measurements.

Tests used:
[1] = system: MDA-MB-231; experiment: cell viability relative to vehicle unstimulated control (fraction); higher = more viable cells; conditions: pre-treatment time: 18 h then 24 h IFNg/TNF
[2] = system: MDA-MB-231; experiment: kynurenine production, fold change vs DMSO IFNg/TNF control; higher = more kynurenine produced (less inhibition); conditions: pre-treatment time: 18 h then 24 h IFNg/TNF
Summary of the method: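 Fold change over cytokine-stimulated vehicle wells on the same plate is the measure used for kynurenine production, averaged across duplicate plates in the first screening round. MDA-MB-231 cells, seeded 24 h beforehand at 7 × 10^4/well in 96-well plates, were pre-treated 18 h with each natural product in 0.1% DMSO and stimulated 24 h at 37°C with IFNγ (1 U/ml) and TNF (6.25 ng/ml). Supernatants were read at 492 nm following trichloroacetic acid and p-dimethylaminobenzaldehyde treatment, against 0–100 μM standards.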
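For cell viability relative to vehicle unstimulated control in this document: viability of the cells left after supernatant collection, read with Deep Blue dye added for 4 h, as absorbance at 570 nm minus 600 nm.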

Structure (SMILES)	cell viability [1]	kynurenine production [2]
C=C(C)C1CC=C(C)CC1 (stereo not drawn) [(s)-(-)-limonene] (compound dose: 10 uM)	0.944 ± 0.051	0.84 ± 0.099
C/C=C(/C)C(=O)O[C@H]1[C@H](OC(C)=O)[C@]2(CO)[C@H](O)C[C@]3(C)C(=CC[C@@H]4[C@@]5(C)CC[C@H](O[C@@H]6O[C@H](C(=O)O)[C@@H](O[C@@H]7O[C@H](CO)[C@@H](O)[C@H](O)[C@H]7O)[C@H](O)[C@H]6O[C@@H]6O[C@H](CO)[C@@H](O)[C@H](O)[C@H]6O)[C@](C)(CO)[C@@H]5CC[C@]43C)[C@@H]2CC1(C)C [Escin IB] (compound dose: 10 uM)	0.915 ± 0.022	0.801 ± 0.012
O=c1ccn2c(n1)O[C@H]1[C@H](O)[C@@H](CO)O[C@H]12 [2,2'-Anhydrouridine] (compound dose: 10 uM)	0.906 ± 0.036	0.923 ± 0.092
CC1(C)CC[C@]2(C(=O)O[C@@H]3O[C@H](CO[C@@H]4O[C@H](CO)[C@@H](O)[C@H](O)[C@H]4O)[C@@H](O)[C@H](O)[C@H]3O)CC[C@]3(C)C(=CC[C@@H]4[C@@]5(C)CC[C@H](O[C@@H]6OC[C@H](O)[C@H](O)[C@H]6O)[C@@](C)(CO)[C@@H]5CC[C@]43C)[C@@H]2C1 [Asperosaponin VI] (compound dose: 10 uM)	0.9877 ± 0.0023	0.748 ± 0.087
C[C@H]1[C@H](C)CC[C@]2(C(=O)O)CC[C@]3(C)C(=CC[C@@H]4[C@@]5(C)CC[C@H](O)C(C)(C)[C@@H]5CC[C@]43C)[C@H]12 [Ursolic acid] (compound dose: 10 uM)	0.973 ± 0.015	0.891 ± 0.21
C[C@@H]1CC[C@]2(C(=O)O)CC[C@]3(C)C(=CCC4[C@@]5(C)CC[C@H](O[C@@H]6OC[C@H](O)[C@H](O)[C@H]6O)C(C)(C)C5CC[C@]43C)[C@@H]2[C@]1(C)O (some centres undefined) [Ziyuglycoside II] (compound dose: 10 uM)	0.934 ± 0.014	0.646 ± 0.0077
CC(C)c1cccc(=O)c(O)c1 [Hinokitiol] (compound dose: 10 uM)	0.9746 ± 0.0011	0.423 ± 0.025
CC1=CC23C(=O)C(C=C4COC(C)(C)OC4C2(O)C1O)C1C(CC3C)C1(C)C (centres undefined) [Ingenol-5,20-acetonide] (compound dose: 10 uM)	0.948 ± 0.042	1.07 ± 0.082
C=CC(=C)CCC=C(C)CCC=C(C)C [(E)-β-Farnesene] (compound dose: 10 uM)	0.977 ± 0.015	0.723 ± 0.27
C=C1C(=O)O[C@H]2C1CC[C@@](C)(O)C13C=CC(C)(C21)C1(C3)C(=O)O[C@@H]2C3C(C)=CCC3[C@](C)(O)[C@H](OC(C)=O)CC21 (some centres undefined) [Handelin] (compound dose: 10 uM)	0.83 ± 0.29	0.709 ± 0.3
COC(=O)C1=CO[C@@H](O[C@@H]2O[C@H](CO)[C@@H](O)[C@H](O)[C@H]2O)[C@H]2[C@@H]1C(=O)C[C@@H]2C [Verbenalin] (compound dose: 10 uM)	0.953 ± 0.052	0.834 ± 0.12
C=C1[C@H](OC(=O)C(C)C)[C@@H](O)[C@@H](OC(C)=O)C(C)(C)/C=C/[C@H](C)[C@H](OC(C)=O)[C@@]2(O)C[C@@](C)(OC(C)=O)[C@H](OC(=O)c3ccccc3)[C@@H]2[C@H]1OC(C)=O [Jatrophane 4] (compound dose: 10 uM)	1.1 ± 0.017	0.7528 ± 0.0061
O[C@H]1[C@H]2c3cc4c(cc3CN3CC[C@H](C[C@@H]1O)[C@H]23)OCO4 [Dihydrolycorine] (compound dose: 10 uM)	0.961 ± 0.041	0.723 ± 0.022
C[C@H](CC[C@@H](OC[C@@H]1O[C@H](OC[C@H]2O[C@@H](O)[C@H](O)[C@@H](O)[C@@H]2O)[C@@H](O)[C@H](O)[C@H]1O)C(C)(C)O)[C@H]1CC[C@@]2(C)[C@@H]3CC=C4[C@@H](CC[C@H](O)C4(C)C)[C@]3(C)[C@H](O)C[C@]12C [Mogroside IIA1] (compound dose: 10 uM)	1.22 ± 0.15	1.07 ± 0.13
CC1(C)CCC[C@](C)([C@H]2CC[C@]3(C)[C@@H]2[C@H](O)C[C@@H]2[C@@]4(C)CC[C@H](O)C(C)(C)[C@@H]4[C@@H](O)C[C@]23C)O1 [Panaxatriol] (compound dose: 10 uM)	0.926 ± 0.025	0.846 ± 0.073
COc1cc2cc3c4c(cc5c(c4c2cc1OC)OCO5)CCN3C [Dehydrodicentrine] (compound dose: 10 uM)	0.946 ± 0.021	0.807 ± 0.12
C[C@H]1[C@H](C)CC[C@]2(CO)CC[C@]3(C)C(=CC[C@@H]4[C@@]5(C)CC[C@H](O)C(C)(C)[C@@H]5CC[C@]43C)[C@H]12 [Uvaol] (compound dose: 10 uM)	1.03 ± 0.14	0.98 ± 0.3
C=C(C)[C@@H]1CC[C@]2(C(=O)O[C@@H]3O[C@H](CO[C@@H]4O[C@H](CO)[C@@H](O[C@@H]5O[C@@H](C)[C@H](O)[C@@H](O)[C@H]5O)[C@H](O)[C@H]4O)[C@@H](O)[C@H](O)[C@H]3O)CC[C@]3(C)[C@H](CC[C@@H]4[C@@]5(C)CC[C@H](O[C@@H]6OC[C@H](O)[C@H](O)[C@H]6O[C@@H]6O[C@@H](C)[C@H](O)[C@@H](O)[C@H]6O)[C@@](C)(CO)[C@@H]5CC[C@]43C)[C@@H]12 [Pulchinenoside C] (compound dose: 10 uM)	0.9971 ± 0.0034	1.03 ± 0.18
C/C=C(\C)C(=O)O[C@H]1[C@H](O)[C@]2(COC(C)=O)[C@H](O)C[C@]3(C)C(=CC[C@@H]4[C@@]5(C)CC[C@H](O[C@@H]6O[C@H](C(=O)O)[C@@H](O[C@@H]7O[C@H](CO)[C@@H](O)[C@H](O)[C@H]7O)[C@H](O)[C@H]6O[C@@H]6O[C@H](CO)[C@@H](O)[C@H](O)[C@H]6O)[C@](C)(CO)[C@@H]5CC[C@]43C)[C@@H]2CC1(C)C [Isoescin IA] (compound dose: 10 uM)	1.001 ± 0.0061	0.779 ± 0.12
CC(C)=CC/C=C(/C)[C@H]1CC[C@@]2(C)[C@@H]1[C@@H](O)CC1[C@@]3(C)CCC(O[C@@H]4O[C@H](CO)[C@@H](O)[C@H](O)[C@H]4O)C(C)(C)C3CC[C@]12C (some centres undefined) [Ginsenoside Rh3] (compound dose: 10 uM)	–	0.858 ± 0.029
CC1C(=O)OC2C(O)C34C5CC(C(C)(C)C)C36C(OC(=O)C6O)OC4(C(=O)O5)C12O (centres undefined) [Ginkgolide B] (compound dose: 10 uM)	0.9 ± 0.12	1.18 ± 0.033
C/C=C(/C)C(=O)O[C@H]1C(C)=C[C@]23C(=O)[C@@H](C=C(CO)[C@@H](O)[C@]12O)[C@H]1[C@@H](C[C@H]3C)C1(C)C [Ingenol 3-Angelate] (compound dose: 10 uM)	0.958 ± 0.11	0.979 ± 0.16
C[C@H](CC[C@@H](O)C(C)(C)O)[C@H]1CC[C@@]2(C)[C@@H]3CC=C4[C@@H](CC[C@H](O[C@@H]5O[C@H](CO)[C@@H](O)[C@H](O)[C@H]5O)C4(C)C)[C@]3(C)[C@H](O)C[C@]12C [Mogroside I E1] (compound dose: 10 uM)	0.906 ± 0.15	0.981 ± 0.35
CC12CCC(CC1=O)C2(C)C (centres undefined) [Camphor] (compound dose: 10 uM)	0.977 ± 0.016	0.832 ± 0.21
C=C(C(=O)O)[C@@H]1CC[C@@H](C)[C@@H]2CCC(C)=C[C@@H]21 [Artemisinic acid] (compound dose: 10 uM)	1.08 ± 0.11	0.889 ± 0.031
C=C(C)[C@@H]1CC[C@]2(C)CC[C@]3(C)[C@H](CC[C@@H]4[C@@]5(C)CCC(=O)C(C)(C)[C@@H]5CC[C@]43C)[C@@H]12 [Lupenone] (compound dose: 10 uM)	0.9789 ± 0.0076	0.898 ± 0.16
O=C1C[C@@H](c2ccc(O)cc2)Oc2cc(O)cc(O)c21 [Naringenin] (compound dose: 10 uM)	0.921 ± 0.013	0.772 ± 0.011
C[C@H]1O[C@@H](O[C@H]2CC[C@@]3(C)[C@@H](CC[C@]4(C)[C@@H]3C=C[C@]35OC[C@@]6(CCC(C)(C)C[C@H]63)[C@@H](O)C[C@]54C)[C@]2(C)CO)[C@H](O)[C@@H](O[C@@H]2O[C@H](CO)[C@@H](O)[C@H](O)[C@H]2O)[C@H]1O [Saikosaponin A] (compound dose: 10 uM)	1.015 ± 0.0091	0.824 ± 0.1
CC(C)=CCC[C@](C)(O[C@@H]1O[C@H](CO)[C@@H](O)[C@H](O)[C@H]1O)[C@H]1CC[C@]2(C)[C@@H]1[C@H](O)C[C@@H]1[C@@]3(C)CC[C@H](O)C(C)(C)[C@@H]3CC[C@]12C [Ginsenoside C-K] (compound dose: 10 uM)	0.969 ± 0.016	0.912 ± 0.14
C=C(C)C(=O)O[C@H]1CC2=C[C@@H](C/C(C)=C/[C@H]3OC(=O)C(=C)[C@H]13)OC2=O [Deoxyelephantopin] (compound dose: 10 uM)	0.768 ± 0.041	0.117 ± 0.06
